Most compounds without a hit are left out; they make up all but 3.8% or so of the library.
ADAM10 inh – human ADAM10 inhibitors, primary screen, biochemical, QFRET, HTS | inhibition, % at 7 µM | 370,000 tested, 0.62% active | Disintegrin and metalloproteinase domain-containing protein 10 (Homo sapiens), O14672 | recombinant ADAM10, EDANS/DABCYL FRET peptide cleavage, 3 h;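 active = inhibition above a per-campaign cutoff equal to the mean of compounds falling between control-based bounds plus 3 SD, cut at about 20% in these data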
KLK7 zymogen act – proKLK7 zymogen activators, primary screen, biochemical, fluorescence intensity | Kallikrein-7 (Homo sapiens), P49862 | purified proKLK7, EDANS-DABCYL substrate fluorescence; 100% is mature enzyme control, 0% vehicle | activation, % at 7 µM | 370,000 tested, 0.9% active;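 active = activation above the mean of all tested compounds plus 3 SD, computed per campaign excluding outliers beyond control limits, cut at about 13% in these data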
Ecoli rRNA inh – reduced GFP signal of wild-type E. coli, primary screen, bacterial rRNA inhibitor project, GFP/RFP fluorescence, OD600, single point; GFP signal change (wild-type ribosome), % (concentration not given with the values); E. coli WT GFP vs humanized-ribosome RFP mutants, 24 h; stronger effect = lower value; DMSO median 0, no signal -100; 350,000 tested, 1.6% active;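 active = significant combined selectivity score with lowered wild-type GFP, culture density cut under 30%, mutant RFP and density less affected; inactive = any of these conditions unmet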
FGF22 binding – binders of human FGF22 protein, primary screen, FGF22 synaptogenesis inhibitor project, biophysical, thermal shift, single point; AID 651658, 2012; Fibroblast growth factor 22 (Homo sapiens), Q9HCT0; 340,000 tested, 1.5% active; recombinant FGF22 thermal shift, SYPRO orange fluorescence; percent of sucrose octasulfate shift, DMSO zero; activity (Tm shift, normalised), % at 9.99 µM;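 active = mean Tm shift, scaled 0 neutral to 100 positive control, at about 1.3% or above, every replicate too, limit read from the data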
ADAM17 inh – ADAM17 inhibitors, primary screen, biochemical, QFRET. recombinant ADAM17, EDANS/DABCYL FRET peptide cleavage. inhibition, % at 6.95 µM. AID 720648, 2013. 370,000 tested, 0.83% active. Disintegrin and metalloproteinase domain-containing protein 17 (Homo sapiens), P78536;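 active = inhibition above the mean of compounds lying between control limits plus 3 SD, set per campaign, cut at about 8.5% in these data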
Target sequence (P78536 215-824 limits assumed): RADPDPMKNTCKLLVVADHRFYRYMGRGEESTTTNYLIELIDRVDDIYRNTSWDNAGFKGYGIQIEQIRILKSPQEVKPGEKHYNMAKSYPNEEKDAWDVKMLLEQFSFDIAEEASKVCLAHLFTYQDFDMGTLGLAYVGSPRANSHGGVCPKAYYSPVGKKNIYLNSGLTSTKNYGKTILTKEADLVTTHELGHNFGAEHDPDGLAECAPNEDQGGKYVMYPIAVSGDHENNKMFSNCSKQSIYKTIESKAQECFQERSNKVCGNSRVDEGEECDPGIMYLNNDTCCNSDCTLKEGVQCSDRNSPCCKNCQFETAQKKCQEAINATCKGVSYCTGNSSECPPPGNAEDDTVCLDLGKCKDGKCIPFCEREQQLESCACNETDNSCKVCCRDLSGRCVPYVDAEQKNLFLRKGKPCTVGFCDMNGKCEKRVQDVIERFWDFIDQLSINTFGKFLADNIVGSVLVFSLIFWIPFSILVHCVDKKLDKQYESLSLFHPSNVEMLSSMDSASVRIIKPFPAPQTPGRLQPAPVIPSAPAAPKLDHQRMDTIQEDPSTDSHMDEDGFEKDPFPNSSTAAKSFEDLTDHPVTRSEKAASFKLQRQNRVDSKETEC
A number is an active result; n = inactive; x = no result given.

SMILES | ADAM10 inh | KLK7 zymogen act | Ecoli rRNA inh | FGF22 binding | ADAM17 inh
CC(C)NC(=O)N(C)C[C@@H]1OCCCC[C@@H](C)Oc2ccc(NC(=O)Nc3ccc(F)cc3)cc2C(=O)N([C@@H](C)CO)C[C@H]1C | x | x | n | n | x
C[C@@H]1CN([C@H](C)CO)S(=O)(=O)c2ccc(C#Cc3cccc(F)c3)cc2O[C@@H]1CN(C)CC1CC1 | x | x | n | n | x
O=C(NCC1CCCCC1)[C@H]1[C@H](CO)[C@H]2Cn3c(cccc3=O)[C@H]2N1Cc1ccccn1 | x | x | n | n | x
CN(C)S(=O)(=O)c1cccc(-c2nnc(SCc3ccc4c(c3)OCCO4)o2)c1 | 20.4 | n | x | x | 11.6
CCN(C(=O)c1cccs1)c1nnc(-c2ccncc2)s1 | n | n | x | x | n
Cc1cc(Cn2nc(-c3ccccc3)cc2C(=O)NCc2cccc(C(F)(F)F)c2)on1 | n | n | n | n | n
CCC(Sc1nc(C)cc(C)n1)C(=O)Nc1cc(C)on1 (centres undefined) | n | n | n | 43.5 | n
CCN1[C@H](C(=O)Nc2nccs2)[C@@H](CO)[C@@H]2Cn3c(ccc(/C=C/c4ccccc4)c3=O)[C@@H]21 | x | x | n | x | x
CCSc1nnc(-c2ccccc2NC(=O)CC)c(=O)[nH]1 | n | n | x | x | n
Cc1noc(C)c1NC(=O)Nc1ccc2c(c1)C(=O)N([C@@H](C)CO)C[C@@H](C)[C@H](CN(C)C(=O)NC1CCCCC1)OCCCC[C@H](C)O2 | x | x | n | n | x
Cc1cc(C)c2c(=O)[nH]c(SCC(=O)c3ccc(C)c(C)c3)nc2n1 | n | n | n | 44 | n
O=C(CCC(F)(F)F)N1CCCC(N2CCN(c3cccc(Cl)c3)CC2)C1 (centres undefined) | n | n | -23.5 | n | n
C[C@H]1CN([C@@H](C)CO)S(=O)(=O)c2ccc(C#CC3CC3)cc2O[C@@H]1CN(C)C(=O)c1cccnc1 | x | x | n | n | x
CSc1ccccc1C(=O)C1CCCN(C(=O)c2csnn2)C1 (centres undefined) | n | n | n | 43 | n
CCCNC(=O)N1CC2(CCN(Cc3cccnc3)CC2)c2c(n(C)c3cc(OC)ccc23)[C@H]1CO | x | x | n | n | x
COc1ccc(N2CCN(C(=O)c3ccc(NS(=O)(=O)c4cccs4)cc3)CC2)cc1 | n | n | -23.1 | n | n
CC(C)NC(=O)N(C)C[C@H]1OCCCC[C@H](C)Oc2ccc(NC(=O)c3ccccc3)cc2C(=O)N([C@H](C)CO)C[C@@H]1C | x | x | n | n | x
CCc1ccc(NC(=O)C(=O)NCC(O)c2ccccc2)cc1 (centres undefined) | n | n | n | 43 | n
O=C(C[C@@H]1CC[C@@H]2[C@H](COC[C@@H](O)CN2C(=O)c2cnccn2)O1)N1CCN(c2ccccc2)CC1 | x | x | n | n | x
Cc1ccc(C)c(C(=O)COC(=O)C(C)N2C(=O)C3C4CCC(C4)C3C2=O)c1 (centres undefined) | n | n | -28.6 | n | n
Cc1cc(NS(=O)(=O)c2ccc(NC(=O)c3c(F)c(F)c(F)c(F)c3F)cc2)nc(C)n1 | n | n | n | n | n
Cc1cc(Cl)ccc1OCCCC(=O)N1CCCc2ccccc21 | n | n | -29.6 | n | n
Cc1[nH]n(-c2ccccc2)c(=O)c1C(c1cccc([N+](=O)[O-])c1O)c1c(C)[nH]n(-c2ccccc2)c1=O | n | n | n | n | n
Cc1ccc(-c2ccc3c(c2)O[C@@H](CN(C)C)[C@H](C)CN([C@H](C)CO)S3(=O)=O)cc1 | x | x | n | n | x
CC(C)NC(=O)N(Cc1ccc(Cl)cc1)Cc1cccs1 | n | n | -24.1 | n | n
SMILES | ADAM10 inh | KLK7 zymogen act | Ecoli rRNA inh | FGF22 binding | ADAM17 inh
COc1ccc(/C=N/NC(=O)c2snnc2C)c(OC)c1OC | n | n | n | 43 | n
CN=c1scc(-c2cccs2)n1/N=C/c1ccccc1O | n | n | -26.6 | n | n
Cc1ccc(C)c(NC(=S)NCCc2c[nH]c3ccccc23)c1 | n | n | n | n | n
O=[N+]([O-])c1ccc(N/N=C\c2ccccc2OCc2ccccc2)cc1 | n | n | n | n | n
CNC[C@H]1Oc2c(NC(=O)NC(C)C)cccc2C(=O)N(C)C[C@H]1C | x | x | n | x | x
COCc1cc(C)nc(SCc2nc3ccccc3c(=O)[nH]2)c1C#N | n | n | n | 43.1 | n
CC(=O)Nc1ccc(/C=C(\C#N)C(=O)NC2CCCCC2)cc1 | n | n | -26 | n | n
CN(C)C(=S)SCC(=O)Nc1ccc(Cl)cc1Cl | n | n | n | 1.4 | n
O=C(NNC(=O)c1cccs1)c1ccc(F)cc1 | n | n | n | 43.1 | n
CN1CCC(NC(=O)c2cc(-c3cccc(Br)c3)nc3ccccc23)CC1 | n | n | -23.2 | n | n
C[C@@H]1CN([C@@H](C)CO)C(=O)Cc2cc(NS(C)(=O)=O)ccc2O[C@@H]1CN(C)Cc1ccc(C(=O)O)cc1 | x | x | n | n | x
N#Cc1ccccc1COc1ccc(/C=C/C(=O)O)cc1 | n | n | n | 43.2 | n
CCN(CC)c1ncnc2c1cnn2Cc1ccc(Cl)cc1 | n | n | n | 43.3 | n
O=C(N/N=C/c1c[nH]c2ccccc12)c1cc(-c2ccccc2)n[nH]1 | n | n | -34 | n | n
COc1ccc2c3c([nH]c2c1)[C@@H](CO)N(C(=O)c1cnccn1)CC31CN(C(=O)c2cnccn2)C1 | x | x | n | n | x
CSc1nc(C)c(C(=O)Nc2ccccc2)c(C)c1C#N | n | n | -21.0 | n | n
COc1ccc(Cl)cc1NC(=O)CN(C)C(=O)c1sccc1-c1ccccc1 | n | n | -33.3 | n | n
CC(C(=O)NC1C=CS(=O)(=O)C1)N1C(=O)/C(=C\c2ccccc2)SC1=S (centres undefined) | n | n | -16.3 | n | n
Cc1ccnc(Nc2nc(-c3ccc(F)cc3)cs2)c1 | n | n | -36.4 | n | n
Oc1ccc(Cl)cc1C1=NNC(c2cccs2)C1 (centres undefined) | n | n | n | n | n
O=C1C2C3C=CC(CC3)C2C(=O)N1c1ccc(Cl)cc1 (centres undefined) | n | n | n | n | n
CCOC(=O)c1ccc2[nH]c3c(c2c1)CCCC3O (centres undefined) | n | n | -32.3 | n | n
C[C@@H]1CCCCO[C@@H](CN(C)S(=O)(=O)c2cn(C)cn2)[C@@H](C)CN([C@@H](C)CO)C(=O)c2cc(NS(=O)(=O)c3cccs3)ccc2O1 | x | x | n | n | x
COC1CCCN(Cc2c(C(=O)N3CCc4ccccc4C3)nc3ccc(Cl)cn23)C1 (centres undefined) | n | n | n | n | n
O=C(CN1CCCN(S(=O)(=O)c2ccc(Br)s2)CC1)Nc1ccc(Cl)cc1 | 20 | n | x | x | n
COCC(=O)N(C)C[C@@H]1Oc2cc(C#C[C@@H](C)O)ccc2S(=O)(=O)N([C@H](C)CO)C[C@H]1C | x | x | n | n | x
CCc1c(C)sc2nc3c(C(=O)N4CCOCC4)cc(C(=O)c4ccccc4O)cn3c(=O)c12 | n | n | n | 43 | n

Bioassay records as filed in PubChem.
